Source: PubChem BioAssay (several laboratories)
SUMO Mot1 rescue: blocks SUMOylation pathway, rescuing yeast Mot1-301 growth. S. cerevisiae Mot1-301 growth rescue, ATP luminescence, 38.5C; percent above DMSO median, 100 means doubled. growth rescue, % at 18.8 µM. actives 1% (n = 320,000). AID 2716;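 active = every valid replicate shows activation above 250% relative to neutral control wells; inactive = the rest, any valid replicate at or below 250%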
H9c2 protect: modulators protecting cardiomyocytes from myocardial damage; H9c2 cardiomyocytes, H2O2 injury protection, ATPLite, 2 h; protection from H2O2 cell death, % at 20 µM; actives 0.63% (n = 360,000); AID 588492;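 active = compounds giving at least 50% protection of heart cells from peroxide-induced death in the single-dose screen, raw or plate-pattern-corrected value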
AI-2 QS modul: modulates the Vibrio harveyi AI-2 quorum sensing system; activity change, % at 7.5 µM; AID 2094; actives 0.4% (n = 300,000); Vibrio harveyi JMH597 AI-2 luminescence/OD600 ratio, 9 h; active compounds read low; strain lacks LuxN and CqsS sensors; 0 = neutral-control median; in the data active = activity change below about -75%, passing the limit was not always enough;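 note: luminescence divided by OD600 gain over 9 h not by final OD600 alone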
NTR1 ag: NTR1 (human) agonism; P30989; activation, % at 20 µM; NTR1-U2OS beta-arrestin-GFP spot imaging, agonist mode; actives 0.17% (n = 330,000);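 active = activation at or above 40% of the spot to cytoplasm intensity ratio, with at least 20 cells analyzed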
NR3A LBD binder: modulators (binders) of human NR3A ligand-binding domain | NR3A LBD differential scanning fluorimetry, Tm shift; 0% = protein alone, 100% = glycine-bound protein | Tm shift relative to glycine control, % at 25 µM | actives 2.5% (n = 340,000) | AID 1259313;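 active = melting temperature shift of at least 10% of the positive control shift, at one fixed dose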
AHR activator: activators of human aryl hydrocarbon receptor; AHR-responsive luciferase reporter cells, luminescence; activation, % at 5 µM; actives 2.5% (n = 320,000); AID 2796; in the data active = activation above about 47%
Target sequence (P35869 whole entry, looked up): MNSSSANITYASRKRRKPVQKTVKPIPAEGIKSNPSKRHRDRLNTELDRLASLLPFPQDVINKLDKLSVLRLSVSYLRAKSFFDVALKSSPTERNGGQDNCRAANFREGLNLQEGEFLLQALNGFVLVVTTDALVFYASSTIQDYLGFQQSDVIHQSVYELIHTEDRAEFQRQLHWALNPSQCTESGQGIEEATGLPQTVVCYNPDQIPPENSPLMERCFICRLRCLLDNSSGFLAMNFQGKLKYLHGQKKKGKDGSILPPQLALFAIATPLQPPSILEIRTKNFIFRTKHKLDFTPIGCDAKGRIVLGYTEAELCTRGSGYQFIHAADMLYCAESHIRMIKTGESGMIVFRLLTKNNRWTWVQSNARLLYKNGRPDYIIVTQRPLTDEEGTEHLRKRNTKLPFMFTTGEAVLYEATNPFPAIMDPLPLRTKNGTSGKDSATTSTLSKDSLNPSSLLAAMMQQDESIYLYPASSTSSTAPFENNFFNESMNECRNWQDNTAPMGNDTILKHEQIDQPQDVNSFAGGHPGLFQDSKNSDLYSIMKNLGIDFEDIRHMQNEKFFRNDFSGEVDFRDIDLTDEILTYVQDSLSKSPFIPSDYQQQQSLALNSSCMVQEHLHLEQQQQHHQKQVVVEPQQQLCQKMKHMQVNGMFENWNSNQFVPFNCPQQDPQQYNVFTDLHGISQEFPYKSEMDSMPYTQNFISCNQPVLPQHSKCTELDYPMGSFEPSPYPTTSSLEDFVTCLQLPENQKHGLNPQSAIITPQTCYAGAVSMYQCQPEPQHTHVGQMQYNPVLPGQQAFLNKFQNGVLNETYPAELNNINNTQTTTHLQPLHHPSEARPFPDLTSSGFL
Mot1 SUMO dose: inhibits SUMO pathway, affecting Mot1-301 yeast growth; growth activity, percent, % at 42 µM; 2,300 tested, under 10 active; shares compounds with SUMO Mot1 rescue; AID 493004; S. cerevisiae Mot1-301 galactose growth, ATP luminescence, 24 h; -100 = growth of slx-deleted rescue strain;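 active = Signal drops as the depositor expects, and the fitted half-maximal dose is no more than ten times the top valid tested dose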;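 note: more negative values mean stronger growth rescue toward the control strain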
Of the large screens only hits and unclear results are named; the others gave an inactive call (follow-up assays come after a bar, where shown). An excerpt weighted towards active compounds, which were near 6.2% of everything screened.

CCCn1c(N)cc(=O)n(CCC)c1=O	SUMO Mot1 rescue 792.1 | Mot1 SUMO dose inactive
CC(C)[C@H](NS(=O)(=O)c1ccc(Cl)cc1)C(=O)OCC(=O)NCCN1C(=O)CSC1=O	none
CN(C)C(=O)CN1C(=O)c2cccc3cccc1c23	SUMO Mot1 rescue active | Mot1 SUMO dose inactive
COc1ccc(OC)c(Cc2nnc(CCC(=O)NCc3ccsc3)o2)c1	SUMO Mot1 rescue active | Mot1 SUMO dose inactive
CCCOC(=O)C1=C(C)NC2=C(C(=O)CCC2)C1c1cccs1 (centres undefined)	SUMO Mot1 rescue 450.5 | Mot1 SUMO dose inactive
CC(=O)OCC=C1CCC2C3CC(C)C4=CC(=O)CCC4(C)C3C(O)CC12C (centres undefined)	none (no result: SUMO Mot1 rescue, AI-2 QS modul, NTR1 ag, AHR activator)
Cc1onc(-c2ccccc2Cl)c1C(=O)Nc1ccccc1	none
O=C1NC(=Nc2cccc(O)c2)S/C1=C\c1cccnc1	none
C=CCNC(=O)c1onc(CSc2cccc(C)c2)c1C(=O)O	SUMO Mot1 rescue 775, NR3A LBD binder 13 | Mot1 SUMO dose inactive
Cc1ccc2nc(NC(=O)c3cc(-c4ccco4)nc4ccccc34)sc2c1	none
O=C(CSc1nnc(-c2ccccc2O)o1)Oc1ccc(Br)cc1	none
Cc1ccc(OCCNC(=O)CCNC(=O)c2ccc(Cl)cc2)cc1	none (no result: AI-2 QS modul)
COc1ccc(C2/C(=C(/O)c3ccccc3)C(=O)C(=O)N2C)cc1OC (centres undefined)	none
OCC[C@@H]1C[C@H](O)[C@@H](O)[C@]2(CCc3ccccc3CO2)O1	SUMO Mot1 rescue 751 | Mot1 SUMO dose inactive
COc1ccc(-c2cn3c(C)c(C(=O)Nc4ccncc4)sc3n2)cc1	none
CCOc1ccccc1/C=C/c1onc(C)c1S(=O)(=O)N1CCC(C(=O)N2CCCCCC2)CC1	none
COc1ccc(CNC(=O)c2cc(=O)c3cc(C)cc(C)c3o2)cc1	SUMO Mot1 rescue active | Mot1 SUMO dose inactive
O=C1NC2(CCCCO2)CO1 (centres undefined)	SUMO Mot1 rescue 661 | Mot1 SUMO dose inactive
COc1ccc(/C=C/C(=O)NC(=S)NNC(=O)Cc2cccs2)cc1	none (no result: SUMO Mot1 rescue)
O=C1CCNCCN1[C@H](CO)c1ccccc1	none
NC(=O)C1CCN(C(=O)CNC(=O)c2ccc(F)cc2)CC1	none (no result: SUMO Mot1 rescue, AI-2 QS modul)
COC(=O)N1CCCCC1c1cc(C(=O)NCc2ccc(Cl)c(Cl)c2)no1 (centres undefined)	none (no result: SUMO Mot1 rescue, AI-2 QS modul, NTR1 ag, NR3A LBD binder, AHR activator)
O=C(NC1CC1)C1=C[C@@H](c2ccccc2)C[C@@H](OCc2ccc(CO)cc2)O1	none
O=C(Oc1ccc2c(c1)OCO2)c1cccs1	SUMO Mot1 rescue 478.2 | Mot1 SUMO dose inactive
CC(=O)NC(=S)Nc1ccccc1F	none
O=C(Nc1ccc2nc(-c3ccc4nc[nH]c4c3)[nH]c2c1)c1cccs1	SUMO Mot1 rescue 465.2, NR3A LBD binder 28.9 | Mot1 SUMO dose inactive
CCCCOC(=O)/C(=C/C=C/c1ccccc1)NC(=O)c1ccccc1	SUMO Mot1 rescue 815.0 | Mot1 SUMO dose inactive
CNc1snc(C)c1C(=O)OCC(=O)NCc1ccccc1OC	none (no result: AI-2 QS modul)
Cc1sc2ncnc(N3CCC(C(=O)NNC(=O)COc4ccccc4F)CC3)c2c1C	SUMO Mot1 rescue 422 (no result: AI-2 QS modul) | Mot1 SUMO dose inactive
NC(COCc1ccccc1)c1csc(NC(=O)Nc2cccc(Cl)c2)n1 (centres undefined)	none (no result: SUMO Mot1 rescue, AI-2 QS modul, NTR1 ag, NR3A LBD binder, AHR activator)
CC(C)NC(=O)CCCc1cn(C)c2ccccc12	SUMO Mot1 rescue 502.7 | Mot1 SUMO dose inactive
O=C(CCNS(=O)(=O)c1ccccc1)NCC1CCCCC1	none (no result: SUMO Mot1 rescue, AI-2 QS modul, AHR activator)
CCOc1ccc(N/C=C/C(=O)c2ccc(C)cc2)c([N+](=O)[O-])c1	none
O=C(O)CC(NC(=O)OCc1ccccc1)c1ccc(Br)cc1 (centres undefined)	SUMO Mot1 rescue 585 | Mot1 SUMO dose inactive
COc1cccc(/C=C/C(=O)OCC(=O)Nc2ccc(Cl)cn2)c1	SUMO Mot1 rescue 759.8 (no result: NR3A LBD binder) | Mot1 SUMO dose inactive
CCOc1ccc(N(C(=O)C2CCCO2)C2C=CS(=O)(=O)C2)cc1 (centres undefined)	SUMO Mot1 rescue 814 | Mot1 SUMO dose inactive
COc1ccc(C(=O)c2c(C)c3cc(C)ccc3n2CC(O)CN2CCOCC2)cc1 (centres undefined)	SUMO Mot1 rescue 924.2 | Mot1 SUMO dose inactive
CC(Cc1ccc(O)c(O)c1)C(C)Cc1ccc(O)c(O)c1 (centres undefined)	SUMO Mot1 rescue 553, NR3A LBD binder 24 (no result: H9c2 protect) | Mot1 SUMO dose inactive
Cc1cc(C(=O)N/N=C/c2ccc3c(c2)OCO3)c2ccccc2n1	SUMO Mot1 rescue 856.0 | Mot1 SUMO dose inactive
Cc1ccc(S(=O)(=O)Nc2ccc(C(=O)Nc3ccncc3)cc2)cc1	none
CC(C)(C)CC(=O)Nc1nnc(C(F)(F)F)s1	none
Nc1ccc(NC(=O)c2ccc(C(=O)Nc3ccc(N)cc3)cc2)cc1	none
CCN(CC)C1CCN(C(=O)c2cc(COc3ccc(-n4cncn4)cc3)on2)C1 (centres undefined)	SUMO Mot1 rescue 512 | Mot1 SUMO dose inactive
CCCCOc1ccc(C(=O)Nc2ccc(CN3CCOCC3)cc2)cc1	SUMO Mot1 rescue 362 (no result: AHR activator) | Mot1 SUMO dose inactive
CCS(=O)(=O)c1nc(S(=O)(=O)c2ccc(Cl)cc2)c(N2CCc3ccccc3C2)s1	SUMO Mot1 rescue 444.2 | Mot1 SUMO dose inactive
Cc1cc(C)cc(OC(=O)CS(=O)c2ccc(C(F)(F)F)cc2[N+](=O)[O-])c1 (centres undefined)	SUMO Mot1 rescue 511.2 | Mot1 SUMO dose inactive
COc1ccc(CN2C(=O)c3c(c(C)n(C)c3C)C2C(=O)NC2CCC(C)CC2)cc1 (centres undefined)	SUMO Mot1 rescue 697 | Mot1 SUMO dose inactive
COc1ccc(Cn2nnnc2CN2CCN(c3ccc(OC)cc3)CC2)cc1	SUMO Mot1 rescue 884.6 | Mot1 SUMO dose inactive
CSc1ncc(Cl)c(C(=O)NCc2cccnc2)n1	none (no result: AHR activator)
CCN=C1S/C(=C/c2ccc(-c3ccc(F)cc3)o2)C(=O)N1CC	SUMO Mot1 rescue 956 | Mot1 SUMO dose inactive
O=C(COC(=O)c1ccc(F)cc1F)Nc1ccc2c(c1)OCO2	none (no result: SUMO Mot1 rescue, AI-2 QS modul, NTR1 ag, NR3A LBD binder, AHR activator)
N#Cc1ccc(/C=C/C(=O)c2ccco2)cc1	SUMO Mot1 rescue 718.4 | Mot1 SUMO dose inactive
Cc1ccccc1-n1ncc2c([N+](=O)[O-])cc([N+](=O)[O-])cc21	SUMO Mot1 rescue 420.6 | Mot1 SUMO dose inactive
CN=C1SC(CC(=O)Nc2sc3c(c2C#N)CCCC3)C(=O)N1C (centres undefined)	SUMO Mot1 rescue 364.2 | Mot1 SUMO dose inactive
O=C(OCCCN=C1NS(=O)(=O)c2ccccc21)c1cccs1	SUMO Mot1 rescue 579.4 | Mot1 SUMO dose inactive
CCc1noc(C)c1C(=O)N1CCC(CCC(=O)Nc2cccc(C)c2)CC1	none
